A selection: hits, their analogues and other compounds. The true share with any hit is near 12%.
PI5P4K alpha inh: qHTS for Inhibitors of phosphatidylinositol 5-phosphate 4-kinase (PI5P4K). PI5P4Kalpha enzyme, ADP-Glo luminescence, 60 min; stronger effect = lower value. max response, %. 330,000 compounds, 1.2% hits. AID 652105, 2013; active means max response of -50% or lower; inconclusive means between -30% and -50%; inactive means -30% or higher; further: value at the top dose of about 77 µM
Target sequence (P48426 whole entry, looked up): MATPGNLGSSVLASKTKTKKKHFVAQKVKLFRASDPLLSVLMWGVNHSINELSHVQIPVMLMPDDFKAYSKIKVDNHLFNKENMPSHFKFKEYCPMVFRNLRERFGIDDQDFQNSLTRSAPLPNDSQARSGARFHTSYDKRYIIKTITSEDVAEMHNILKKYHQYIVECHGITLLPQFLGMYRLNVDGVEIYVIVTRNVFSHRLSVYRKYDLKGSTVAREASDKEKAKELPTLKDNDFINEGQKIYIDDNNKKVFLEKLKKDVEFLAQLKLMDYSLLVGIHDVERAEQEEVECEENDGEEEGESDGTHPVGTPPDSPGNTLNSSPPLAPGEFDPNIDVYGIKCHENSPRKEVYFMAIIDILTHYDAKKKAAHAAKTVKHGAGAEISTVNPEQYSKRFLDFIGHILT
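Controls without substrate or without enzyme flank wells where PI5P4Kalpha converts substrate using 5 microM ATP (final). Incubation lasts 60 minutes at room temperature; ADP formed is read by ADP-Glo luminescence.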
HP1b chromo inh: HTS for Inhibitors of HP1-beta Chromodomain Interactions with Methylated Histone Tails; AlphaScreen HP1-beta / biotin-H3K9me3 peptide binding; Potency, µM (highest dose often 114 µM), actives largely listed as inhibitors; 390,000 compounds, 0.56% hits; further: nearly all actives have a fitted effect of over 70% in size
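AlphaScreen: HP1-beta (50 nM) preformed 30 min with biotin-H3(1-18)K9me3 peptide (50 nM) in PBS pH 7.4, 0.01% Tween-20. Compound added for 30 min at RT, then streptavidin donor/nickel chelate acceptor beads (10 ug/mL) for 30 min.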
G9a block: qHTS Assay for Inhibitors of Histone Lysine Methyltransferase G9a | G9a H3K9 monomethylation, AlphaScreen, 2 h | 350,000 compounds, 8.8% hits | Histone-lysine N-methyltransferase EHMT2 (Homo sapiens), Q96KQ7 | Potency, µM (doses to about 102 µM), most hits filed as inhibitors; further: nearly all actives have a fitted effect of over 75% in size
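Methyltransferase reactions run at room temperature for 2 h (20 nM enzyme, 500 nM biotin-H3K9 peptide, 20 uM SAM) after a 15 min compound preincubation; product detected by AlphaScreen beads and anti-H3K9me1 antibody.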
BAZ2B block: qHTS Assay for Inhibitors of BAZ2B; Bromodomain adjacent to zinc finger domain protein 2B (Homo sapiens), Q9UIF8; Potency, µM (top dose mostly 114 µM), usual class: inhibitors; AID 504333, 2011; 360,000 compounds, 4.4% hits; AlphaScreen BAZ2B-H3K14Ac peptide displacement; further: nearly all actives have a fitted effect of over 60% in size
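Inhibition is scored as reduced AlphaScreen emission. The BAZ2B/b-H3(5-23)K14Ac complex (50 nM each) in PBS pH 7.4, 0.01% Tween-20 meets compound (up to 110 uM) for 30 min at RT before bead addition.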
JMJD2A Tudor inh: qHTS Assay for Inhibitors of JMJD2A-Tudor Domain; AID 504339, 2011; Potency, µM (titrated, usually from 114 µM), usual class: inhibitors; AlphaScreen JMJD2A-Tudor / H3K4me3 peptide binding; 390,000 compounds, 4.4% hits; further: nearly all actives have a fitted effect of over 50% in size
PLK1 PBD block: qHTS for Inhibitors of PLK1-PDB (polo-like kinase 1 - polo-box domain): Primary Screen; Plk1 PBD binding of FITC phosphopeptide, fluorescence polarization; Potency, µM, actives largely listed as inhibitors; 360,000 compounds, 2.8% hits; further: series mostly up to about 57 µM; nearly all actives have a fitted effect of over 65% in size
Numbers stand for hits; 0 = inactive; ? = inconclusive; - = no result shown; [ ] = dose if it differs, or a comment. Unless noted, the call rests on the fitted dose curve; in most records, active means well fitted curve in the direction sought with a large enough effect; inconclusive means small, poorly fitted or top-dose-only effect, or another doubt; inactive means no such curve, though single readings can be large; an effect the other way counts as inactive or inconclusive.

SMILES	PI5P4K alpha inh	HP1b chromo inh	G9a block	BAZ2B block	JMJD2A Tudor inh	PLK1 PBD block
C=CCn1c(C2CCCCC2)n[nH]c1=S	0	0	20µM	0	5.62µM	0
O=C(CC1C(=O)NCCN1Cc1ccc(-c2ccccc2)cc1)NCCOc1cccnc1 (configuration not stated)	0	0	50µM	0	0	0
CCOc1ccc(NC(=O)c2sc3nc4n(c(=O)c3c2C)CCCC4)cc1	-	0	15.8µM	31.6µM	?	-
c1ccc(-c2nc3c4ccccc4ccn3c2Cc2ccsc2)cc1	0	-	-	-	-	0
O=C(O)c1ccc(-n2cccc2/C=C2/NC(=O)N(c3cccc(Cl)c3)C2=O)cc1	-79	?	8.9µM	16µM	20µM	27µM
C#CCOCCOCCOCCNc1nc(N2CCN(C(=O)C([C@@H](C)CC)n3cc(C(N)CO)nn3)CC2)nc(N2CCN(C(=O)[C@H](CCC(=O)O)n3cc(C(N)CC(C)C)nn3)CC2)n1 (some centres not stated)	0	0	0[12.7 µM]	50.1µM	50.1µM	0
CCOc1ccc(CCNC(=O)c2ccc(CS(=O)(=O)c3ccccc3C)o2)cc1OCC	-	0	0	0	0	-
COc1ccc(S(=O)(=O)N(CC(=O)Nc2ccccc2Cl)Cc2ccccc2)cc1	-	0	0	0	0	-
CCCN(N=Nc1cccc([N+](=O)[O-])c1)c1cccc([N+](=O)[O-])c1	-	0	32µM	?	?	0
CC(C)Sc1ncc(Cl)c(C(=O)Nc2nc3ccc(S(C)(=O)=O)cc3s2)n1	-	0	0	0	0	-
COc1ccc(C(=O)CCN2CCN(c3ccccc3F)CC2)cc1	0	0	?	0	0[11.4 µM]	11µM
CCC(C(=O)Nc1cccc(C#N)c1)n1nc(-c2ccccc2)ccc1=O (configuration not stated)	-	0	0	0	0	-
O=C(N/N=C\c1ccccn1)c1cccc(C(=O)N/N=C\c2ccccn2)n1	0	0	-	-	0	0
Cc1c(C)n(C)c2ccc(C(=O)N3CCN(c4ccccc4)CC3)cc12	0	?	44.7µM	39.8µM	35.5µM	0
O=C(CNc1cccc(S(=O)(=O)N2CCCCC2)c1)Nc1ccc(C(F)(F)F)cc1	0	-	-	-	-	0
Cn1c(=O)c2nc(SCC(=O)Nc3ccc(Cl)c(Cl)c3)n(C)c2n(C)c1=O	-	0	0	0	0	-
CC(C)C[C@@H](CN)NC(=O)c1nc[nH]c1C(=O)N[C@@H](CC(C)C)C(=O)CNC[C@H](C)NC(=O)c1nc[nH]c1C(=O)N[C@@H](C)C(=O)O	0	0	-	-	79µM	0
CN(CC(=O)Nc1ccc(N2CCOCC2)cc1)C(=O)CC(c1ccccc1)c1ccccc1	0	0	?	?	0	0
COc1ccc(CNC(=O)C(OC(=O)c2ccco2)c2ccc(F)cc2)cc1 (configuration not stated)	0	0	0	0	0	0
CCN(CC)c1ccc(S(=O)(=O)N2CCOCC2)cc1NC(=O)CNCc1ccccc1	0	?	?	50µM	89µM	0
C=CCOc1ccc(C(c2c(C(=O)O)[nH]c3ccccc23)c2c(C(=O)O)[nH]c3ccccc23)cc1	?	70.8µM	35.5µM	50.1µM	79.4µM	8.44µM
COc1ccc(S(=O)(=O)n2[nH]c(=O)c(CCO)c2C)c([N+](=O)[O-])c1	0	0	?	0	0	13.4µM
Cc1ccccc1[C@@H](OCCN(C)C)c1ccccc1	-	-	0[21.5 µM]	-	-	-
CC(Cc1ccccc1)N1CCCC1=O (configuration not stated)	0	0	-	-	0	0
O=C(CN1C(=O)CCC1=O)NNc1ccc2ccccc2c1	0	0	8.91µM	0	0	0
CC(C)(C)NC(=O)C(c1ccc(-c2ccccc2)cc1)n1c(=O)c(-c2ccco2)nc2ccccc21 (configuration not stated)	?	-	-	-	-	0

From PubChem BioAssay
